Results published in PubChem BioAssay (Tox21).
Records with an inconclusive call do not appear. A structure can be active in one record and inactive in another. Active and inactive are the calls of the source. Calls follow the shape of the dose curve; as a rule, active = well fitted activation curve with a large enough effect in the repeat runs; inconclusive = weak or mixed curves; inactive = no such curve, though single readings can be large or run the other way.

molecular target: Aryl hydrocarbon receptor (Homo sapiens) (UniProt P35869); assay: qHTS assay to identify small molecule that activate the aryl hydrocarbon receptor (AhR) signaling pathway (AID 743085); details: HepG2 AhR-luc (HG2L7.5c1), luciferase, 24 h; series mostly up to 70.3 µM; activation: at the top concentration; also: nearly all actives have a fitted effect of over 15% in size;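 as to activation: HG2L7.5c1 human HepG2 liver cells with stably integrated DRE-driven firefly reporter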
Sequence (P35869 whole entry, looked up): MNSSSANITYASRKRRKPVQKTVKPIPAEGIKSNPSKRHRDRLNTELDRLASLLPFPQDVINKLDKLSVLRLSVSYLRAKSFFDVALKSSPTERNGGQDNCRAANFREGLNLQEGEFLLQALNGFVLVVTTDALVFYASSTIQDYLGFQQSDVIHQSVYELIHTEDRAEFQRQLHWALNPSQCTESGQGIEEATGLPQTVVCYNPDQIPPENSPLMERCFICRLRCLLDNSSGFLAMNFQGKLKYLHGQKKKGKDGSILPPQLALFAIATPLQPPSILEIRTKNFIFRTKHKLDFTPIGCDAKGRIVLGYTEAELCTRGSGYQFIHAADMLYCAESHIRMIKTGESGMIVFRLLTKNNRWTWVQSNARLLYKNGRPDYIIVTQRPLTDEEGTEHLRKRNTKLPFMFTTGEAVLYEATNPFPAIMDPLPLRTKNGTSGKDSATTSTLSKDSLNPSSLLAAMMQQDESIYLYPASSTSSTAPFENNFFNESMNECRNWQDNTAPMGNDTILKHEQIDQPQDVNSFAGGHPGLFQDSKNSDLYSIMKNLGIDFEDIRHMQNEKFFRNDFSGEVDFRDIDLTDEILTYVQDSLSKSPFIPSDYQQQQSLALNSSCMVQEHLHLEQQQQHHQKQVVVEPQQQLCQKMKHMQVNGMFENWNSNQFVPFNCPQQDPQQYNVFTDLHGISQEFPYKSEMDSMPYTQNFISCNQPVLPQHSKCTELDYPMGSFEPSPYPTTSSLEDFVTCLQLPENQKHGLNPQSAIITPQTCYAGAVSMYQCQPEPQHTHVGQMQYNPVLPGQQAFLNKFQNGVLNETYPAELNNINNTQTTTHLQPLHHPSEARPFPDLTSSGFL
From the text: U.S. Tox21 Program National Center for Advancing Translational Sciences [NCATS] NIH Chemical Genomics Center [NCGC] U.S. Environmental Protection Agency [EPA] National Institutes of Environmental Health Sciences [NIEHS] National Toxicology Program [NTP] U.S. Food and Drug Administration [FDA] Tox21 Assay overview: The Aryl hydrocarbon Receptor (AhR), a member of the family of basic helix-loop-helix transcription factors, is crucial to adaptive responses to environmental changes. AhR mediates cellular responses to environmental pollutants such as aromatic hydrocarbons through induction of phase I and II enzymes but also interacts with other nuclear receptor signaling pathways. A cell based HepG2-AhR-luc assay (HG2L7.5c1 cell line, developed by Dr. Michael S. Denison, University of California at Davis, was used to assess the activation of AhR. HepG2 (human hepatocellular carcinoma) cells were stably transfected with an Ah receptor-responsive firefly luciferase reporter gene plasmid containing 20 dioxin responsive elements and luciferase reporter gene. Increased luciferase activity can be used to identify the compounds that induce AhR activation.
Tox21 Assay Protocol Summary: 4000 cells in 5 uL/well were dispensed into white wall/solid bottom 1536-well plates using a Multidrop Combi (Thermo Fisher Scientific Inc., Waltham, MA) dispenser. After the assay plates were incubated at 37C for 5 h, 23 nL of compound or DMSO vehicle was transferred to the assay plates by a pintool station (Kalypsys, San Diego, CA). The plates were incubated at 37C for 24 hr. After 1 ul/well of CellTiter-Fluor reagent (Promega, Madison, WI) was added into the assay plates using a Flying Reagent Dispenser (FRD) (Aurora Discovery, CA), the assay plates were incubated at 37C for 30 min. The fluorescence intensity in the plates was measured using a ViewLux plate reader (PerkinElmer, Shelton, CT), followed by the addition of 4 uL of ONE-Glo Luciferase Assay reagent (Promega) using an FRD (Aurora Discovery). After the assay plates were incubated at room temperature for 30 min, luminescence intensity was measured using a ViewLux plate reader (Perkin Elmer).
% is scaled to controls: 0 for no effect and ±100 for the full control effect; potency is read from the fitted curve at half-maximal effect.

Row | SMILES | activation | Potency
1 | O=C(O)c1ccc(Cl)c(Cl)c1 | -2.11% (inactive) | 
2 | CN(C/C=C/C#CC(C)(C)C)Cc1cccc2ccccc12 | 5.12% (inactive) | 
3 | O=[N+]([O-])c1ccccc1Nc1ccccc1 | -0.278% (inactive) | 
4 | O=C(O)c1cc(O)c2c(c1)C(=O)c1cccc(O)c1C2=O | 2.91% [at 95 µM] (inactive) | 
5 | Cc1cccc(CN2CCN(C(c3ccccc3)c3ccc(Cl)cc3)CC2)c1 (stereo not given) | -1.36% [at 32.5 µM] (inactive) | 
6 | CCCCCCCCCOC(=O)c1ccc(O)cc1 | -0.869% (inactive) | 
7 | Cc1c(C)c2c(c(C)c1OC(=O)CCC(=O)O)CC[C@@](C)(CCC[C@H](C)CCC[C@H](C)CCCC(C)C)O2 |  | inactive
8 | Oc1ccc2cc(SSc3ccc4cc(O)ccc4c3)ccc2c1 | 5.71% (inactive) | 
9 | OCCN(CCO)c1nc(N2CCCCC2)c2nc(N(CCO)CCO)nc(N3CCCCC3)c2n1 | -0.288% (inactive) | 
10 | CC(=O)N1CCN(c2ccc(OC[C@H]3CO[C@](Cn4ccnc4)(c4ccc(Cl)cc4Cl)O3)cc2)CC1 |  | 6.68 µM (active)
11 | O=C(O)c1c(Cl)cccc1Cl | 2.87% (inactive) | 
12 | COCCCC/C(=N\OCCN)c1ccc(C(F)(F)F)cc1 | 0.86% (inactive) | 
13 | CC(=O)SC[C@@H](Cc1ccccc1)C(=O)NCC(=O)OCc1ccccc1 | 3.79% [at 32.5 µM] (inactive) | 
14 | O=C(Nc1cccc(C(F)(F)F)c1)c1cc(Br)cc(Br)c1O | -0.632% (inactive) | 
15 | Cc1nc(-c2ccc3c(c2)CCN(CCC2CCC(NC(=O)/C=C/c4ccc(F)cc4)CC2)CC3)no1 (stereo not given) | 0.295% [at 32.5 µM] (inactive) | 
16 | O=CC=C(c1ccccc1)c1ccccc1 | 0.619% [at 95 µM] (inactive) | 
17 | [O-][n+]1ccccc1SSc1cccc[n+]1[O-] | 1.96% (inactive) | 
18 | CC1=NC(C)OC1C (stereo not given) | 3.84% (inactive) | 
19 | NC(=O)NS(=O)(=O)c1ccc(N)cc1 | -1.32% (inactive) | 
20 | CC(C)c1ccc2c(c1)CC[C@H]1[C@](C)(CN)CCC[C@]21C | -0.928% (inactive) | 

Row | SMILES | activation | Potency
21 | Oc1cccc(-c2c3nc(c(-c4cccc(O)c4)c4ccc([nH]4)c(-c4cccc(O)c4)c4nc(c(-c5cccc(O)c5)c5ccc2[nH]5)CC4)C=C3)c1 | -14.6% (inactive) | 
22 | CCC(Cl)C(Cl)C(Cl)CC(Cl)C(Cl)C(C)Cl (stereo not given) | -0.324% (inactive) | 
23 | c1cc(C(c2ccc(OCC3CO3)cc2)c2ccc(OCC3CO3)cc2)ccc1OCC1CO1 (stereo not given) | -0.623% (inactive) | 
24 | OCCCCCCCCCCCCBr | 7.31% [at 95 µM] (inactive) | 
25 | O=C1Cc2cc(CCN3CCN(c4nsc5ccccc45)CC3)c(Cl)cc2N1 |  | 15 µM (active) and inactive
26 | [Cl][Au]([Cl])[Cl] | -4.51% (inactive) | 
27 | CCCCCCCC/C=C\CCCCCCCCOCCO | -3.79% [at 95 µM] (inactive) | 
28 | O=C(Nc1cccc([N+](=O)[O-])c1)c1cc2ccccc2cc1O |  | 2.43 µM (active)
29 | O=C1CCCCCN1SSN1CCCCCC1=O | -0.095% (inactive) | 
30 | O=C(OCC1CO1)C1CCCCC1C(=O)OCC1CO1 (stereo not given) | 4.13% (inactive) | 
31 | CN(C)c1ccc(SC#N)cc1 | 5.78% (inactive) | 
32 | Cc1cc2c(cc1C(F)(F)F)N(C(=O)Nc1ccc(Oc3cccnc3C)nc1)CC2 | -0.339% (inactive) | 
33 | Nc1ccccc1O |  | 21.4 µM (active)
34 | Cc1cc(CCN2CCN(c3nsc4ccccc34)CC2)cc2c1NC(=O)CC2(C)C | -8.89% (inactive) | 
35 | NNc1nc(-c2ccc([N+](=O)[O-])cc2)cs1 |  | 9.69 µM (active)
36 | CN1CCN(CCC(=O)N2c3ccccc3Sc3ccc(C(F)(F)F)cc32)CC1 | -0.235% (inactive) | 
37 | C/C=C1/C(=O)C[C@H]2[C@@H]3CCC4=CC(=O)CC[C@]4(C)[C@H]3CC[C@]12C | -1.17% (inactive) | 
38 | O=C(Nc1cccc(Cl)c1)OCC#CCCl | 1.62% (inactive) | 
39 | COc1ccc(CN2CCN(C(c3ccc(F)cc3)c3ccc(F)cc3)CC2)c(OC)c1OC | 5.39% (inactive) | 
40 | CSc1cnc(C)cn1 | -1.38% [at 95 µM] (inactive) | 
